Assay outcomes as filed in PubChem.
This excerpt belongs to a sample that is enriched for hits.
TbPYK inhibitor = inhibitors of Trypanosoma brucei pyruvate kinase; Q57TT1; TbPYK enzyme, Kinase-Glo Plus ATP luminescence, 45 min; Potency, µM (highest dose often 76.8 µM), for inactives: top-dose activity, negative = inhibition, hits mostly inhibitors; hit rate 0.12% among 410,000; AID 624173; also: potency is read from the fitted curve at half-maximal effect; % is scaled to controls: 0 for no effect and ±100 for the full control effect; nearly all actives have a fitted effect of over 50% in size
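Luminescent Kinase-Glo Plus end-point after 45 min room-temperature reaction of T. brucei pyruvate kinase started with 130 uM ADP (final). Buffer TEA 50 mM pH 7.2 with KCl, MgCl2, BSA, Tween-20; titration-based qHTS with fitted concentration-effect curves.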
LmPK inh = blocks Leishmania mexicana pyruvate kinase activity; Q27686; purified LmPK, Kinase-Glo ATP luminescence, 1 h; Potency, µM (highest dose often 57.5 µM), for inactives: at the highest dose activity change, negative = inhibition, actives largely listed as inhibitors; hit rate 0.37% among 290,000; also: potency is read from the fitted curve at half-maximal effect; % is scaled to controls: 0 for no effect and ±100 for the full control effect
Target sequence (Q27686 whole entry, looked up): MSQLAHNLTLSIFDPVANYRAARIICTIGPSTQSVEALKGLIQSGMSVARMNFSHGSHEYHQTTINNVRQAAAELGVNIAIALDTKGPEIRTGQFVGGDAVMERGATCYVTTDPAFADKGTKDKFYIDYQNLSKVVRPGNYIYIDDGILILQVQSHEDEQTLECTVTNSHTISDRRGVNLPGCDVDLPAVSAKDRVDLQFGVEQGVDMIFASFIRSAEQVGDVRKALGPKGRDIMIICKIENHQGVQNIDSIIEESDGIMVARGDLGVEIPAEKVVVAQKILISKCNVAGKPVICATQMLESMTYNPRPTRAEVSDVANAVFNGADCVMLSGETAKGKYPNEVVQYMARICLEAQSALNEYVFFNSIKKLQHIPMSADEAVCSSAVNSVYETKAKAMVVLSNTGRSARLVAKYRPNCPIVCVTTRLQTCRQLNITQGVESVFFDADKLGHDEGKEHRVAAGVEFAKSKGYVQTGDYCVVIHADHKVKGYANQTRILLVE
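In 50 mM imidazole pH 7.2 with 7 mM MgCl2, LmPK (0.1 nM) turned over PEP (0.5 mM) and ADP (0.1 mM) for 1 h at room temperature. Luciferase read-out of ATP.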
Shiga inhibitor = blocks Shiga toxin action in Vero cells; Vero cells, Shiga toxin protein synthesis inhibition reporter; inhibition, % at 38.7 µM; hit rate 9.2% among 290,000; AID 2315; in the data active = inhibition mostly above about 28%, no sharp cut-off; inactive = mostly below about 43%; also: 0% is about no effect
Cycloheximide cs = affects cycloheximide protein synthesis inhibition readout, counter-screen | max response, % | hit rate 12% among 300,000 | cell reporter, cycloheximide protein synthesis inhibition counterscreen; in the data active = max response mostly above about 13%, no sharp cut-off; inactive = mostly below about 14%; also: read at 38.3 µM for the half of the compounds with a filed dose; 0% is about no effect
FBPA Giardia inh = Giardia lamblia aldolase inhibition; A8B2U2; purified Giardia FBPA; Potency, µM (top dose mostly 59.6 µM), without a hit: top-dose activity, negative = inhibition, hits mostly inhibitors; hit rate 0.71% among 290,000; also: potency is read from the fitted curve at half-maximal effect; % is scaled to controls: 0 for no effect and ±100 for the full control effect; nearly all actives have a fitted effect of over 55% in size
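40 nM FBPA preincubated 10 min at RT with compound (up to 57.5 uM final), then substrate plus GAPDH/TPI/NAD/arsenate coupling and diaphorase/resazurin added. Fluorescence read after 20 min at RT, 525/598 nm.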
RE007 growth inh = less growth of the S. pombe RE007 Vpr strain; S. pombe RE007 Vpr strain, BacTiter-Glo ATP luminescence, 24 h; Potency, µM (series often up to 92.2 µM), for the others: at the highest dose activity change, negative = less growth, hits mostly inhibitors; hit rate 0.21% among 360,000; active = well fitted falling curve with a large enough effect; inconclusive = small, poorly fitted or top-dose-only effect; inactive = no such curve, though single readings can be large or run the other way; also: potency is read from the fitted curve at half-maximal effect; % is scaled to controls: 0 for no effect and ±100 for the full control effect; nearly all actives have a fitted effect of over 50% in size
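Fission yeast RE007 carrying one integrated HIV-1 vpr copy, seeded at OD 0.01 in PMG+AL medium with 23 nL pinned compound. Grown 24 h at 30 degrees; viability read by BacTiter-Glo luminescence after 5 min.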
Numbers without * were called inactive; u = inconclusive; x = no result shown; + = active, no number. Unless noted, calls follow the shape of the dose curve; as a rule, active = well fitted curve in the direction sought with a large enough effect; inconclusive = small, poorly fitted or top-dose-only effect, or another doubt; inactive = no such curve, though single readings can be large; an effect the other way counts as inactive or inconclusive.

SMILES	TbPYK inhibitor	LmPK inh	Shiga inhibitor	Cycloheximide cs	FBPA Giardia inh	RE007 growth inh
O=C(N/N=C/C1C(c2ccccc2)C1(Cl)Cl)c1cccc(Br)c1 (centres undefined)	-1%	0%	68	23*	1%	-2%
O=S1(=O)N=C(Nc2nc3c(s2)CCCC3)c2ccccc21	-7%	-5%	57*	28*	-1%	-2%
OCCN(CCO)c1ccc(C(c2ccc(Cl)cc2)c2ccc(N(CCO)CCO)cc2Cl)c(Cl)c1	-2%	6%	2	-4	-24%	19%
Cc1ccc(N2C(=O)c3ccccc3C2Nc2ccccc2)nc1 (centres undefined)	-4%	5%	30	10	-2%	-2%
O=C(Nc1cccc(NC(=O)c2cccs2)c1)c1ccc([N+](=O)[O-])o1	0%	-6%	18	13*	-13%	-13%
O=Cc1ccc(O)cc1O	-7%	-11%	-4	1	4%	5%
Cc1cc(=O)oc2cc(NC(=O)CC(N)C(=O)O)ccc12 (centres undefined)	x	x	-4	-4	-13%	x
COc1cc(OC)cc(-c2n[nH]c(=S)n2-c2ccc3c(c2)OCO3)c1	u	5µM*	-5	-2	13%	0%
Cc1nc(Nc2ccc(Cl)c(Cl)c2)sc1C(=O)Nc1ccccc1	u	3%	-28	25*	-17%	u
COC(=O)C(Cc1ccc(OC(=O)c2ccccc2C)cc1)N1Cc2ccccc2C1=O (centres undefined)	8%	-6%	+	33*	-5%	1%
O=C1c2ccccc2C(Nc2ccc3c(c2)OCCO3)N1c1ccc(Cl)cn1 (centres undefined)	0%	1%	44	9.9*	-20%	-5%
CCOc1ccc2c(c1)OC1(CCC(C)C1)CC2=O (centres undefined)	-3%	x	x	x	x	1%
CCC(CO)Nc1ncnc2c1cnn2-c1ccc(Cl)cc1 (centres undefined)	0%	0%	47	40*	-5%	8%
COC(=O)CC1C(C)(C)C(=O)C2CC3=C(CC[C@]4(C)C3=CC(=O)OC4c3ccoc3)[C@@]1(C)C2=O (some centres undefined)	x	x	x	x	-4%	x
CNC(=O)c1sc(-c2cccnc2)nc1C	2%	-4%	-14	-4	-1%	-8%
C=CCCC(=O)N1CCCC(C(=O)c2cccc(OC)c2)C1 (centres undefined)	0%	2%	12	21*	9%	5%
Cc1nc2sc(C(=O)Nc3ccccc3)c(N)c2c(C)c1[N+](=O)[O-]	-13%	3%	91*	50*	4%	-4%
O=C1C(Cl)=C(Cl)C(=O)C(Cl)=C1Cl	x	x	x	x	0.56µM*	x
COc1ccc(OC)c(NC(=O)C2CCCCC2C(=O)O)c1 (centres undefined)	-4%	2%	-16	-2	-8%	-10%
Cc1ccc(C(=O)NC2CCCC2)s1	3%	-3%	53	11*	x	11%
CC(=O)c1sc(Nc2cccc(C)c2)nc1C	-4%	-5%	91*	46*	1%	-13%
COc1cc(CNC(=O)c2cccc(COc3ccc(Cl)cc3)c2)cc(OC)c1	-3%	1%	113*	52*	1%	3%
CCCNC(=O)CSCc1nc(-c2ccc(SC)cc2)oc1C	1%	4%	35	26*	2%	-23%
Cc1cccc(C(=O)Nc2cccc(C(=O)Nc3cc(C)ccn3)c2)c1	0%	-3%	9	8.5*	1%	5%
O=C(NC1CCCCC1)c1cc2cc(Br)ccc2o1	1%	0%	76*	58*	-7%	-2%
SMILES	TbPYK inhibitor	LmPK inh	Shiga inhibitor	Cycloheximide cs	FBPA Giardia inh	RE007 growth inh
Fc1ccc(-n2c(-c3ccc4c(c3)OCO4)n[nH]c2=S)cc1Cl	4µM*	14µM*	13	11*	9%	19%
CS(=O)(=O)Nc1cccc(-c2cncnc2NCc2cccs2)c1	x	x	x	x	-2%	x
O=C(CCN1C(=O)C2C3C=CC(C3)C2C1=O)NCCc1ccccc1 (centres undefined)	-3%	-2%	19	9.7*	-1%	-4%
CCOC(=O)Cc1csc(NC(=S)NC(=O)c2ccc(Cl)cc2)n1	2%	-14%	-8	-3	u	-15%
CC(C)Cc1cc(C(=O)Nc2sc3c(c2C#N)CCCC3)no1	-8%	2%	21	33*	14%	-1%
COC(=O)c1ccc(/C=N/Nc2nc(C)c(C)s2)cc1	-8%	-7%	97*	63*	2%	-20%
COc1ccccc1CN1C(=O)CN(C2CCCCCC2)C(=O)C1c1ccc(C)cc1 (centres undefined)	-4%	x	x	x	x	x
CCOC(=O)c1sc(NCC2CCCO2)nc1C (centres undefined)	-11%	1%	10	+	0%	2%
COc1cc(C(=O)C(=O)c2ccc(O)c(OC)c2)ccc1O	-3%	0%	51*	+	16%	0%
COc1cc(NS(=O)(=O)c2ccc(C(=O)O)cc2)c2nc(C)ccc2c1	x	x	-2	-2	x	x
CCOC(=O)NC(=S)Nc1ccc(C(C)(C)C)cc1Br	-3%	2%	25	22*	-1%	u
O=C(Nc1ccc(NC(=O)c2cccnc2Cl)cc1)c1cccc(Cl)c1	-3%	11%	40*	21	4%	7%
COCCn1c(SCC(=O)NNC(=O)c2ccccc2)nc2ccccc2c1=O	-5%	-9%	-12	2	2%	-6%
O=C(C1COc2ccccc2O1)N1CCN(c2ccccc2Cl)CC1 (centres undefined)	-3%	-1%	-5	-4	1%	-11%
Cc1cc(Cl)ccc1N(CC(=O)NCCSCc1ccco1)S(C)(=O)=O	-8%	10%	20	9	-1%	14%
Cc1cc2oc(=O)cc(C)c2cc1NC(=O)CCl	-13%	-1%	21	30*	3%	33%
O=C(CNC(=O)c1ccc(Br)o1)NCC1CCCCC1	0%	x	x	x	x	17%
COCCn1c(C(F)(F)F)ccc(NC(=O)c2ccccc2)c1=O	-1%	-10%	51*	48*	-4%	-14%
Cc1c(CNC2CCC(C)CC2)c(C(=O)O)c(C)n1Cc1ccc(Cl)cc1 (centres undefined)	0%	x	x	x	x	x
COc1ccc(O)c(/C=N/n2c(-c3ccco3)csc2=Nc2cccnc2)c1	-1%	2%	-21	-2	1%	9%
Cc1cccc(N2C(=O)N3[C@H](c4ccc(Cl)cc4)[C@@H]4C(=O)N(C5CCCCC5)C(=O)[C@@H]4[C@]3(Cc3ccc(Cl)cc3)C2=O)c1	1%	-2%	-11	-3	-1%	9%
O=C(Cc1cccs1)NCc1ccccc1	-6%	-11%	26	10	0%	2%
COc1cc(SC)ccc1C(=O)N1CCC(Cc2ccccc2)CC1	x	x	-8	5	-6%	x
O=C(c1cc2c(=O)oc3ccccc3c2s1)N1CCN(c2cccc(Cl)c2)CC1	-2%	x	x	x	x	x
